Many of the other results were omitted from the sample, so hits are more common in it than they were.
HDAC3 inh: blocks human histone deacetylase 3. O15379. recombinant HDAC3, fluorogenic peptide/trypsin coupled, fluorescence. inhibition, % at 8.3 µM. 320,000 tested, 0.15% active; in the data active means inhibition above about 26%, passing the limit was not always enough; inconclusive means no clear call, values can overlap the other calls
Target sequence (O15379 whole entry, looked up): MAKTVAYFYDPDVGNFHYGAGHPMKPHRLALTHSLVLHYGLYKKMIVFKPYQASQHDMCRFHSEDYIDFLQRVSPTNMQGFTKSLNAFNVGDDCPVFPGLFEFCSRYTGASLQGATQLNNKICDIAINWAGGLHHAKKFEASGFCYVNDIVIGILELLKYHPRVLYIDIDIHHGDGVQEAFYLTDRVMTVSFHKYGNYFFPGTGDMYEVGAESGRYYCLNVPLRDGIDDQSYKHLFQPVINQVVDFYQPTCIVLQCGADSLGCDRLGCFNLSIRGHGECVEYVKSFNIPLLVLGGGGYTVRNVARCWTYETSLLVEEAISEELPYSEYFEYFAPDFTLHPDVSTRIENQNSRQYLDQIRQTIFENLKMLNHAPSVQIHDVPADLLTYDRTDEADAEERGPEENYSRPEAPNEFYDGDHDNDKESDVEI
ALR inh: blocks human ALR sulfhydryl oxidase activity; 290,000 tested, 3.8% active; purified ALR, DTT oxidation, H2O2 HRP-luminol luminescence; inhibition, % (test concentration not listed); P55789;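 active means mean replicate inhibition above about 79%, with every replicate also reaching it, limit read from the data; inconclusive means only one of the two criteria met; inactive means mean below limit and not every replicate reaching it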
GC-B act: GC-B (human) receptor activation. activation, % at 10 µM. HEK293-GC-B cells, CNP EC30, cGMP TR-FRET; 0% at EC30 CNP, 100% saturating CNP. 370,000 tested, 0.11% active. AID 1920062. P20594;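 active means activation at 10 µM reaching about 35% in either raw or pattern-adjusted values, limit read from the data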
NPR1 activator: GC-A (human) enzyme activation | P16066 | HEK293 GC-A cells, cGMP TR-FRET, EC30 ANP; 0% at EC30 ANP, 100% saturating ANP | activation, % at 10 µM | 370,000 tested, 0.14% active | AID 1671463; in the data active means activation above about 40%
Active calls of the source: *; ? = inconclusive; nt = no result shown.

SMILES | HDAC3 inh | ALR inh | GC-B act | NPR1 activator
O=C(NC1CCCCC1)C(c1ccc2ncccc2c1)N(Cc1ccc2c(c1)OCO2)C(=O)c1cccs1 (stereo not given) | 2 | -9 | -8 | -10
COc1cc(OC)cc(C(=O)N2CCN=C2SCc2cccnc2)c1 | 3 | 100* | -13 | 0
C[C@@H]1CCCCO[C@H](CN(C)S(=O)(=O)c2ccccc2)[C@@H](C)CN([C@H](C)CO)C(=O)c2cc(NC(=O)Cc3ccccc3)ccc2O1 | nt | nt | 2 | 4
O=c1[nH][nH]c(-c2ccccc2)c1-c1ccccc1 | nt | nt | -9 | 2
Cc1cccc(N=c2oc3cc(O)ccc3cc2C(N)=O)c1 | -48 | 94* | 11 | 16
O=C(c1cccc(F)c1)N1CCN=C1SCc1cccnc1 | -3 | 100* | 2 | -1
C/C(=N\NC(=O)c1ccc(NS(=O)(=O)c2cccs2)cc1)c1ccc(O)cc1O | -3 | 99* | -1 | -8
O=C1/C(=C\c2ccc(O)c(O)c2)N=C2CCCCCN12 | 2 | 99* | -6 | -7
Cc1cccnc1Nc1nc(-c2ccc(O)cc2O)cs1 | 2 | 77* | -8 | 1
S=c1[nH]nc(-c2ccc(Cl)cc2Cl)n1-c1ccc(Cl)cc1 | 0 | 94* | -9 | -2
COc1ccc(-n2c(-c3cnccn3)n[nH]c2=S)cc1 | 10 | 90* | 2 | 0
Cc1cc(N2CCN(C/C=C/c3ccccc3)CC2)n2ncnc2n1 | -5 | -3 | 1 | 2
Cc1cc(N2CCN(c3ccccc3)CC2)n2ncnc2n1 | 2 | 98* | -2 | -1
O=C(Nc1ccc(N2CCOCC2)cc1)C1CC(O)CN1S(=O)(=O)c1ccc(Cl)cc1 (stereo not given) | 2 | 78* | -4 | -1
O=c1c(-c2ccco2)[n+]([O-])c2ccccc2n1OCc1ccccc1F | -1 | 97* | -4 | 4
COc1cc(Cn2cc([C@]34C[C@H]5C(=O)N(C)CC(=O)N5[C@H]3N(S(=O)(=O)c3ccccc3)c3ccccc34)c3ccccc32)cc(OC)c1 | nt | nt | -11 | -14
O=C(NCCN1C(=O)S/C(=C\c2ccccc2)C1=O)C1CCN(S(=O)(=O)c2cccs2)CC1 | -2 | -3 | 6 | -3
CCOc1ccc(N(CC(=O)Nc2ccc(C)c(F)c2)C2=NC3CS(=O)(=O)CC3S2)cc1 (stereo not given) | -2 | 17 | -1 | 7
CC(C)N(CCO)C(=O)C(c1ccccc1)c1ccccc1 | -3 | 0 | -3 | -4
O=C1c2sc3nc4n(c(=O)c3c2CCC1Br)CCCCC4 (stereo not given) | 17 | 82* | -3 | 4
COc1ccc(-n2nc(C(=O)O)nc2-c2ccccc2)cc1 | 4 | 100* | 8 | 0
Nn1c(SCc2cn3ccccc3n2)nnc1-c1ccncc1 | -9 | -1 | 0 | -1
COP(=O)(O)CCOCCC(CC(C)C)NC(=O)OCc1ccccc1 (stereo not given) | nt | nt | 3 | 4
Cc1ccc(CNC(=O)CS(=O)Cc2nc(-c3ccccc3C)oc2C)cc1 (stereo not given) | -1 | 26 | 111* | 2
COc1ccc(/C=C2\C(=N)N3N=C(CC(=O)N4CCOCC4)SC3=NC2=O)cc1 | 1 | -6 | -1 | 1
SMILES | HDAC3 inh | ALR inh | GC-B act | NPR1 activator
CC(CCC(=O)O)C1CCC2C3CC(O)C4CC(O)CC[C@]4(C)C3CCC12C (stereo not given in full) | nt | nt | -5 | -1
COc1ccc(NC(=O)CC(=O)Nc2ccc(OC)cc2OC)c(OC)c1 | 8 | -26 | 1 | 4
CCOCCCNC(=O)Cn1cc2c(n1)CCCC2 | -5 | -16 | 1 | 1
CCCCc1c(-c2ccccc2OC)ncn1Cc1ccccc1F | nt | nt | -13 | -6
Cc1ccc(S(=O)(=O)N[C@@H](Cc2ccccc2)C(=O)CCl)cc1 | -2 | 98* | -6 | -13
CN1C(=O)NC(c2ccc(O)cc2)C2=C1CN(c1ccc(O)cc1)C2=O (stereo not given) | 0 | 99* | 3 | 3
COc1ccc(C2=CSC3=NNC4(CCCCC4)NN23)cc1 | 0 | 98* | 1 | 1
CCCc1cc(=O)[nH]c(SCC(=O)CSc2nc(CCC)cc(=O)[nH]2)n1 | 45* | 71 | 2 | 8
O=C(CSC1=NC(=O)C(c2ccccc2)C(=O)N1)Nc1ccccc1Cl (stereo not given) | -4 | 99* | nt | nt
CC(CCc1ccccc1)NC(=O)CN1CCN(c2ccccc2)CC1 (stereo not given) | 5 | 99* | -3 | 5
O=C(NC(O)C(=O)c1ccccc1)c1cccs1 (stereo not given) | 1 | 91* | -3 | 2
Cc1nc2ccc(NC(=O)c3ccc(F)cc3F)cc2c(=O)[nH]1 | nt | nt | -5 | 2
CCN(CC(=O)Nc1ccc(NC(C)=O)cc1)C(=O)CSCC(=O)Nc1ccc(C)cc1 | -13 | 62 | -5 | 3
COc1cc(C=NNC(=O)c2ccccc2NS(=O)(=O)c2cccs2)cc(OC)c1O | -3 | 99* | -1 | 3
CCN1C[C@@H]2[C@@H]3C(=O)N(Cc4ccccc4)C(=O)[C@@H]3[C@](CC)(C(=O)OC)N2C1=NC | nt | nt | 0 | 2
CCOC(=O)N1CCC(N2C(=O)c3ccc(C(=O)O)cc3C2=O)CC1 | -1 | 3 | 4 | 0
COCCn1c(SCC(=O)Nc2ccccc2OC)nc2ccccc2c1=O | -5 | 0 | 3 | 2
Cc1ccc(S(=O)(=O)N(CC(=O)NC2CCC(C)CC2)c2cc(C)cc(C)c2)cc1 (stereo not given) | nt | nt | 0 | -4
COc1cc(/C=C/C(=O)OCC(=O)N2CCCCCC2)cc(OC)c1OC | nt | nt | -1 | 1
COc1cc(/C=C/C(=O)N[C@@H](Cc2c[nH]c3ccccc23)C(=O)O)ccc1O | 9 | 86* | -1 | 3
O=C(c1ccc2ncsc2c1)N1CCN(c2ccc(O)cc2)CC1 | 7 | 99* | 7 | 2
COc1cc(CC2COC(c3ccc(O)c(OC)c3)C2COC(C)=O)ccc1O (stereo not given) | 3 | 82* | -5 | -1
CCOC(=O)C1=C(c2ccccc2)NC(=O)NC1c1ccc(N(C)C)cc1 (stereo not given) | 1 | 99* | nt | nt
CC(C)(C)CC(C)(C)NC(=O)CSCC(=O)Nc1ccc2ccccc2c1 | ? | 99* | -7 | -3
COc1ccc(/C=N/Nc2ccc(C(=O)O)cc2)cc1OC | nt | nt | 2 | -1
SMILES | HDAC3 inh | ALR inh | GC-B act | NPR1 activator
CCCCOc1ccc(CSC(=N)N)cc1Cl | 5 | 99* | -3 | 10
CN(C)CCCn1c2c(c(SCC(=O)Nc3cccc4ccccc34)nc1=O)CCC2 | 3 | 72 | 1 | 5
O=c1o[nH]c(-c2ccccc2)c1-c1ccccc1 | 3 | 89* | 0 | 3
N#Cc1c(-c2ccccc2)nc(SCC(=O)Nc2ccccc2F)[nH]c1=O | 0 | 99* | 1 | 0
COc1cc(N=c2ssnc2Cl)cc(OC)c1OC | 36* | nt | 14 | 7
N#Cc1c(NC(=O)c2cnccn2)sc2c1CCCC2 | -2 | 98* | -4 | -2
